# Results as given in PubChem BioAssay (EPA / NIEHS).
# Results filed as inconclusive are left out. Activity calls are given as the source filed them. How the source made its calls: active means hit-call score of the fitted dose curve at least 0.9, where 1 is the maximum; inconclusive means response in the unintended direction; inactive means score below 0.9.
# How the values were obtained:
# [1] = target: Cellular tumor antigen p53 (Homo sapiens) (UniProt P04637); test: TOX21_p53_BLA_p3_ratio: Tox21 HCT-116 p53 Agonism Beta-lactamase Assay, Ratio, Phase 3 (AID 2283596)
# How it was run: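 HCT116 p53-bla cells (4000/well) given compound in DMSO (217-fold dilution) after 5 h, incubated 16 h at 37C. CCF4-AM substrate 2 h at room temperature; 460/530 nm emission ratio, gain fitted against DMSO.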
# [2] = target: Cellular tumor antigen p53 (Homo sapiens) (UniProt P04637); test: TOX21_p53_BLA_p5_ratio: Tox21 HCT-116 p53 Agonism Beta-lactamase Assay, Ratio, Phase 5 (AID 2283599)
# How it was run: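 HCT-116 cells carrying a p53-inducible beta-lactamase reporter were seeded at 4000 cells/well and dosed after 5 h with compound in DMSO (217-fold dilution). After 16 h at 37C, CCF4-AM substrate was added for 2 h, and the 460/530 nm emission ratio was scored as gain-of-signal versus DMSO.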
# [3] = target: Cellular tumor antigen p53 (Homo sapiens) (UniProt P04637); test: TOX21_p53_BLA_p4_ratio: Tox21 HCT-116 p53 Agonism Beta-lactamase Assay, Ratio, Phase 4 (AID 2283601)
# How it was run: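 HCT116 cells carrying an inducible beta-lactamase reporter were plated at 4000 cells/well, rested 5 h, then exposed to compounds in DMSO (217-fold dilution) for 16 h at 37C. CCF4-AM substrate was loaded 2 h at room temperature; 460/530 nm emission ratio scored gain-of-signal versus DMSO.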
# [4] = Tanguay_ZF_120hpf_MORT_legacy: (Legacy) Oregon State University Tanguay Lab 120 Hour Post-fertilization zebrafish Assay for Mortality (AID 2283633)
# How it was run: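 Dechorionated Tropical 5D wild-type zebrafish embryos, one per well from 6 hpf, static exposure in 0.64% DMSO at 28C until 120 hpf. Mortality scored as binary by brightfield microscopy at 24 and 120 hpf.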
# [5] = Tanguay_ZF_120hpf_YSE_legacy: (Legacy) Oregon State University Tanguay Lab 120 Hour Post-fertilization zebrafish Assay for Yolk Sac Edema (AID 2283634);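 on AC50: actives raise the incidence of yolk sac edema above the DMSO baseline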
# How it was run: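 Dechorionated Tropical 5D wild-type zebrafish embryos were exposed statically, one per well, from 6 to 120 hpf at 28C in 0.64% DMSO. Yolk sac edema was scored present/absent by brightfield at 120 hpf, and dead embryos were excluded.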
# [6] = Tanguay_ZF_120hpf_AXIS_legacy: (Legacy) Oregon State University Tanguay Lab 120 Hour Post-fertilization zebrafish Assay for Body Axis Malformation (AID 2283635);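 on AC50: potency for an increased fraction of larvae scored with body axis malformation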
# How it was run: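 Dechorionated wild-type Tropical 5D zebrafish embryos, one per well, statically exposed from 6 hpf to 120 hpf at 28C in 0.64% DMSO final. Body axis malformation scored present/absent by brightfield microscopy at 120 hpf; dead embryos excluded.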
# [7] = Tanguay_ZF_120hpf_EYE_legacy: (Legacy) Oregon State University Tanguay Lab 120 Hour Post-fertilization zebrafish Assay for Eye Malformation (AID 2283636);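 further: binary presence or absence of eye malformation scored by brightfield in 120 hpf larvae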
# How it was run: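 Dechorionated wild-type Tropical 5D zebrafish embryos were exposed statically from 6 hpf, one per well, to 120 hpf at 28C in sealed, foil-covered plates with 0.64% DMSO. Eye malformation was scored present/absent by brightfield microscopy against DMSO controls.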
# [8] = Tanguay_ZF_120hpf_SNOU_legacy: (Legacy) Oregon State University Tanguay Lab 120 Hour Post-fertilization zebrafish Assay for Snout Malformation (AID 2283637)
# How it was run: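 Tropical 5D wild-type zebrafish embryos, dechorionated with pronase at 4 hpf, were exposed singly from 6 hpf to 120 hpf statically at 28C in 0.64% DMSO. Snout malformation was scored present/absent by brightfield microscopy, fitted against DMSO.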
# [9] = Tanguay_ZF_120hpf_JAW_legacy: (Legacy) Oregon State University Tanguay Lab 120 Hour Post-fertilization zebrafish Assay for Jaw Malformation (AID 2283638);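 on AC50: active means more embryos with jaw malformation than DMSO controls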
# How it was run: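 Dechorionated Tropical 5D wild-type zebrafish embryos, one per well, exposed statically from 6 hpf to 120 hpf at 28C in 0.64% DMSO. Jaw malformation was scored by brightfield microscopy as present or absent. It was not scored in dead embryos.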
# [10] = Tanguay_ZF_120hpf_OTIC_legacy: (Legacy) Oregon State University Tanguay Lab 120 Hour Post-fertilization zebrafish Assay for Otic Vesicle Malformation (AID 2283639)
# How it was run: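 Otic vesicle malformation is read as a yes/no morphology call at 120 hpf. Exposure is static at 28C with 0.64% (vol/vol) DMSO; embryos that die are excluded from non-mortality endpoints.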
# [11] = Tanguay_ZF_120hpf_PE_legacy: (Legacy) Oregon State University Tanguay Lab 120 Hour Post-fertilization zebrafish Assay for Pericardial Edema (AID 2283640);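 on AC50: potency for increased incidence of pericardial edema versus DMSO baseline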
# How it was run: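 Tropical 5D wild-type zebrafish embryos were statically exposed until 120 hpf at 28C, with 0.64% DMSO final. Pericardial edema was scored by brightfield as present or absent; endpoints were not scored in dead embryos.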
# [12] = Tanguay_ZF_120hpf_BRAI_legacy: (Legacy) Oregon State University Tanguay Lab 120 Hour Post-fertilization zebrafish Assay for Brain Malformation (AID 2283641)
# How it was run: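 Tropical 5D wild-type zebrafish embryos exposed statically until 120 hpf at 28C, 0.64% DMSO final, sealed and dark. Brain malformation scored present/absent by brightfield at 120 hpf; dead embryos excluded. Trimethyltin chloride 5uM positive control.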
# [13] = Tanguay_ZF_120hpf_SOMI_legacy: (Legacy) Oregon State University Tanguay Lab 120 Hour Post-fertilization zebrafish Assay for Somite Malformation (AID 2283647)
# How it was run: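 Dechorionated Tropical 5D wild-type zebrafish embryos, one per well from 6 hpf, statically exposed at 28C to 120 hpf in 0.64% DMSO; somite malformation scored present/absent by brightfield; trimethyltin 5 uM positive control; dead embryos not scored.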
# [14] = Tanguay_ZF_120hpf_PFIN_legacy: (Legacy) Oregon State University Tanguay Lab 120 Hour Post-fertilization zebrafish Assay for Pectoral Fin Malformation (AID 2283648);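 further: each larva judged yes or no for fin defect by brightfield with dead larvae skipped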
# How it was run: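 Tropical 5D wild-type embryos, dechorionated with pronase at 4 hpf, were placed singly in wells at 6 hpf and statically exposed until 120 hpf at 28C, sealed and dark, with 0.64% (vol/vol) final DMSO; pectoral fin malformation scored present/absent.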
# [15] = Tanguay_ZF_120hpf_PIG_legacy: (Legacy) Oregon State University Tanguay Lab 120 Hour Post-fertilization zebrafish Assay for Pigmentation Malformation (AID 2283650)
# How it was run: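 Tropical 5D wild-type zebrafish embryos, dechorionated with pronase at 4 hpf, were exposed singly from 6 hpf to 120 hpf statically at 28C in sealed, dark plates with 0.64% DMSO; pigmentation scored present/absent by brightfield microscopy, fitted against DMSO.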
# [16] = Tanguay_ZF_120hpf_CIRC_legacy: (Legacy) Oregon State University Tanguay Lab 120 Hour Post-fertilization zebrafish Assay for Circulatory Malformation (AID 2283651)
# How it was run: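 Using wild-type Tropical 5D zebrafish, we exposed dechorionated embryos from 6 to 120 hpf in embryo medium with 0.64% DMSO. Circulatory defects were scored as present or absent; 5uM trimethyltin chloride served as positive control.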
# [17] = TOX21_p53_BLA_p4_viability: Viability Assessment in the Tox21 HCT-116 p53 Agonism Beta-lactamase Assay, Phase 4 (AID 2283597);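 further: hits lower the luminescence signal meaning cytotoxicity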
# How it was run: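 HCT-116 p53-bla cells, 4000/well, dosed after 5 h attachment and incubated 16 h at 37 °C, 5% CO2. Viability from CellTiter-Glo ATP luminescence after 30 min at room temperature, taken after the beta-lactamase read; loss of signal indicates cytotoxicity.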
# [18] = TOX21_p53_BLA_p5_viability: Viability Assessment in the Tox21 HCT-116 p53 Agonism Beta-lactamase Assay, Phase 5 (AID 2283600)
# How it was run: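 HCT-116 p53 beta-lactamase reporter cells, 4000/well, were exposed to compound (pin transfer, 217-fold dilution) for 16 hours at 37C. Cellular ATP was read by CellTiter-Glo luminescence after 30 min at room temperature.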
# Sequence of Cellular tumor antigen p53 (Homo sapiens) (P04637 whole entry, looked up): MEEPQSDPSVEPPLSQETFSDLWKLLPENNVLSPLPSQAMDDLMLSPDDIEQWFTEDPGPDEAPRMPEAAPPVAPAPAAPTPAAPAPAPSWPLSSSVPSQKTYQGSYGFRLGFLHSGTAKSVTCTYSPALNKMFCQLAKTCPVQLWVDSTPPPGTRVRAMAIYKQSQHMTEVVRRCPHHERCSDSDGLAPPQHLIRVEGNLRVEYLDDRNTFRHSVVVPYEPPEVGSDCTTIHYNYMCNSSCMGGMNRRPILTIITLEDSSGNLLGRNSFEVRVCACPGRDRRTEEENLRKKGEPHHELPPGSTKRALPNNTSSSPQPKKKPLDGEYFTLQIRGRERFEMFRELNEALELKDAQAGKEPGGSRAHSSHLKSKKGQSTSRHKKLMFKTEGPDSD
structure (smiles),measurement,setting,value
CCCCOC(=O)c1ccccc1C(=O)OCCCC,outcome,[1],inactive
same,outcome,[2],inactive
same,outcome,[3],inactive
same,outcome,[4],inactive
same,outcome,[5],inactive
same,outcome,[6],inactive
same,outcome,[7],inactive
same,outcome,[8],inactive
same,outcome,[9],inactive
same,outcome,[10],inactive
same,outcome,[11],inactive
same,outcome,[12],inactive
same,outcome,[13],inactive
same,outcome,[14],inactive
same,outcome,[15],inactive
same,outcome,[16],inactive
Cc1c(F)c(F)c(COC(=O)C2C(/C=C(\Cl)C(F)(F)F)C2(C)C)c(F)c1F (centres undefined),outcome,[1],inactive
same,outcome,[17],inactive
same,outcome,[18],inactive
same,outcome,[4],inactive
same,AC50,[5],1.79 µM (active)
same,AC50,[6],3.4 µM (active)
same,AC50,[7],3.05 µM (active)
same,AC50,[8],4.35 µM (active)
same,AC50,[9],2.75 µM (active)
same,AC50,[10],3.67 µM (active)
same,AC50,[11],5.03 µM (active)
same,AC50,[12],2.6 µM (active)
same,outcome,[13],inactive
same,AC50,[14],3.13 µM (active)
same,AC50,[15],3.42 µM (active)
same,outcome,[16],inactive
COP(N)(=O)SC (centres undefined),outcome,[1],inactive
same,outcome,[2],inactive
same,outcome,[18],inactive
same,outcome,[4],inactive
same,outcome,[5],inactive
same,outcome,[8],inactive
same,outcome,[10],inactive
same,outcome,[11],inactive
same,outcome,[12],inactive
same,outcome,[13],inactive
same,outcome,[15],inactive
same,outcome,[16],inactive
COP(=S)(OC)Oc1nc(Cl)c(Cl)cc1Cl,outcome,[2],inactive
same,outcome,[18],inactive
same,outcome,[3],inactive
same,outcome,[5],inactive
same,outcome,[6],inactive
same,outcome,[7],inactive
same,AC50,[9],34 µM (active)
same,outcome,[10],inactive
same,outcome,[12],inactive
same,outcome,[13],inactive
same,outcome,[14],inactive
same,outcome,[15],inactive
same,outcome,[16],inactive
CC1COC(Cn2cncn2)(c2ccc(Oc3ccc(Cl)cc3)cc2Cl)O1 (centres undefined),AC50,[1],46.1 µM (active)
same,AC50,[17],71.1 µM (active)
same,AC50,[2],66.3 µM (active)
same,outcome,[18],inactive
same,AC50,[3],90.3 µM (active)
same,AC50,[5],8.51 µM (active)
same,outcome,[8],inactive
same,AC50,[9],26.6 µM (active)
same,outcome,[10],inactive
same,outcome,[11],inactive
same,outcome,[13],inactive
same,AC50,[14],3.69 µM (active)
same,outcome,[16],inactive
CC(C)(C)c1ccc(CSc2cnn(C(C)(C)C)c(=O)c2Cl)cc1,outcome,[1],inactive
same,outcome,[2],inactive
same,outcome,[18],inactive
same,outcome,[3],inactive
same,outcome,[5],inactive
same,outcome,[6],inactive
same,outcome,[7],inactive
same,outcome,[8],inactive
same,outcome,[9],inactive
same,outcome,[10],inactive
same,outcome,[11],inactive
same,outcome,[12],inactive
same,outcome,[14],inactive
same,outcome,[16],inactive
CCOc1cc(Oc2ccc(C(F)(F)F)cc2Cl)ccc1[N+](=O)[O-],outcome,[1],inactive
same,outcome,[17],inactive
same,outcome,[18],inactive
same,outcome,[3],inactive
same,outcome,[5],inactive
same,outcome,[6],inactive
same,outcome,[8],inactive
same,outcome,[9],inactive
same,outcome,[11],inactive
same,outcome,[13],inactive
same,outcome,[14],inactive
CCNc1nc(Cl)nc(NC(C)C)n1,outcome,[3],inactive
same,outcome,[4],inactive
same,outcome,[5],inactive
same,outcome,[6],inactive
same,outcome,[7],inactive
same,outcome,[8],inactive
same,outcome,[9],inactive
same,outcome,[10],inactive
same,outcome,[11],inactive
same,outcome,[12],inactive
same,outcome,[13],inactive
same,outcome,[14],inactive
same,outcome,[15],inactive
same,outcome,[16],inactive
